# Screening results as filed in PubChem BioAssay.
# Only some compounds are listed: those with a hit (about 4.1% of all), similar ones and a draw of the others.
# MEKK2wt PB1 HTS: modulators of MEK5 binding to wildtype MEKK2, primary screen, biochemical, multiplex bead flow cytometry, Alexa488-MEK5; Mitogen-activated protein kinase kinase kinase 2 (Homo sapiens), Q9Y2U5; Alexa488-MEK5 binding to MEKK2 WT; actives lie on both sides; binding response (% of control), % at 10 µM; 1.1% of 290,000 active; AID 1531, 2009; in the data active = binding response below about 67% or above about 130%
# MEKK2 mut-MEK5: MEK5 binding signal on mutant MEKK2 PB1, primary screen, biochemical, multiplex bead flow cytometry, Alexa488-MEK5 | Alexa488-MEK5 binding to MEKK2 mutant | percent response, % at 10 µM | 0.35% of 290,000 active; in the data active = percent response above about 24%, passing the limit was not always enough
# CHT allo act: CHT positive allosteric modulators, primary screen, cell-based, membrane potential dye, choline EC20; High affinity choline transporter 1 (Homo sapiens), Q9GZV3; CHT-expressing cells; active compounds read high; LV-AA mutant CHT in HEK293 cells; B-score at 10 µM; 0.49% of 310,000 active; AID 488977, 2010;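 active = initial fluorescence not abnormally high and integrated response B-score, plate-corrected, over 3 SD above library mean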
# MEKK3 PB1 HTS: modulators of MEKK3-MEK5 PB1 binding, primary screen, biochemical, wildtype MEKK3, multiplex bead flow cytometry, Alexa488-MEK5. Mitogen-activated protein kinase kinase kinase 3 (Homo sapiens), Q99759. bead-based flow cytometry, Alexa488-MEK5 binding to MEKK3; actives lie on both sides; 0 = blocked by unlabeled MEK5, 100 = vehicle. binding response (% of control), % at 10 µM. 1.4% of 290,000 active. AID 1529, 2009;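 active = binding response more than 3 SD above or below the average of its plate-row segment, actives on both sides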;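 also: Alexa488 bead fluorescence after subtracting the streptavidin-only scavenger bead signal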
# Target sequence (Q99759 whole entry, looked up): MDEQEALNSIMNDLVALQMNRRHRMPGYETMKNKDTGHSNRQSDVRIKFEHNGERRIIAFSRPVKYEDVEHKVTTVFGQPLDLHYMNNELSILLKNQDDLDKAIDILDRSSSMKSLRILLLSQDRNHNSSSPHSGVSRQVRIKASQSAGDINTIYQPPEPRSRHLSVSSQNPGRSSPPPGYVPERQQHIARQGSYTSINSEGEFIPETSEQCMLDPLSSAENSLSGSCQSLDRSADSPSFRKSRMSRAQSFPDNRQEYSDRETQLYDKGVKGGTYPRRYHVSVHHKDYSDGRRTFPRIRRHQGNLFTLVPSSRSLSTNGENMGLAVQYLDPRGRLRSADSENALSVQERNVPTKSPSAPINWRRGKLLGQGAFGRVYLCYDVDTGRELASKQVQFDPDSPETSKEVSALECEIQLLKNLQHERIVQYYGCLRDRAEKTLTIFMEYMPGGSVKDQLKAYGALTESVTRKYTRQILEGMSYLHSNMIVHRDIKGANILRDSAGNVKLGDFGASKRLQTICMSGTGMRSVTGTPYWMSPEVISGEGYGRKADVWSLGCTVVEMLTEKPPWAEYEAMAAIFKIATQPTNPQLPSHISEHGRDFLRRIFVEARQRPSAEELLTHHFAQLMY
# Mot1-301 SUMO: yeast Mot1-301 growth rescue at high temperature, primary screen, SUMOylation pathway inhibitor project, S. cerevisiae, ATP luminescence, 38.5C; S. cerevisiae Mot1-301 growth rescue; percent above DMSO median, 100 means doubled; growth rescue, % at 18.8 µM; 1% of 320,000 active; AID 2716, 2010;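 active = every valid replicate shows activation above 250% relative to neutral control wells; inactive = the rest, any valid replicate at or below 250%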;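 also: OY570 slx delta 5 strain wells were the positive control but not used for scaling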
# CHT block: inhibitors of human choline transporter CHT. 0.86% of 310,000 active. CHT-expressing cells, membrane potential dye, choline response; active compounds read low. AID 488975, 2010. B-score at 10 µM. High affinity choline transporter 1 (Homo sapiens), Q9GZV3;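 active = B-score over 3 SD under the library average, and starting fluorescence ratio not unusually high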;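 also: choline stimulus applied at its EC90 after an EC20 pre-addition; B-score computed on integrated fluorescence ratio after choline addition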
# MEKK2wt confirm: modulators of MEK5 binding to wildtype MEKK2, confirmation, biochemical, single concentration, multiplex bead flow cytometry; Alexa488-MEK5 binding to MEKK2 WT; actives lie on both sides; 2.4% of 5,900 active; shares compounds with MEKK3 PB1 HTS; binding response (% of control), % at 10 µM; in the data active = binding response below about 16% or above about 210%; inactive = in between
# MEKK2mut-MEK5: mutant MEKK2 PB1-MEK5 binding signal retest – biochemical, single concentration, multiplex bead flow cytometry, confirmation. shares compounds with MEKK3 PB1 HTS. Alexa488-MEK5 binding to MEKK2 mutant. percent response, % at 10 µM. 2% of 5,900 active. AID 1893, 2009; in the data active = percent response mostly above about 71%, no sharp cut-off; inactive = mostly below about 38%;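 also: higher means compound restores mutant binding toward wildtype level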
# MEKK3 confirm: MEKK3 wild-type PB1 binding to MEK5, inhibitors, confirmation, biochemical, bead multiplex flow cytometry, single concentration, wildtype; 1.8% of 5,900 active; binding response (% of control), % at 10 µM; AID 1894, 2009; shares compounds with MEKK3 PB1 HTS; Alexa488-MEK5 binding to MEKK3; active compounds read low;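 active = binding response below 72% of control, or above a set upper limit, though filed actives all read lower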;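 also: 100% = DMSO only wells and 0% = binding blocked by excess unlabeled MEK5; lower values mean stronger disruption of MEK5 binding to MEKK3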
# Numbers without * were called inactive; i = inactive; . = no result shown; [ ] = dose if it differs, or a comment.
SMILES,MEKK2wt PB1 HTS,MEKK2 mut-MEK5,CHT allo act,MEKK3 PB1 HTS,Mot1-301 SUMO,CHT block,MEKK2wt confirm,MEKK2mut-MEK5,MEKK3 confirm
C[C@H](NC(=O)c1nc[nH]c1C(=O)N1CCN(c2ccccc2)CC1)C(=O)OC(C)(C)C,92,-3,i,79*[inhibitor],5,i,96,-2,101
Cc1c(/C=N/NC(=O)c2ccccc2O)c2ccccn2c1C(=O)c1ccc(F)cc1,108,1,i,142*,.,i,89,-11,98
CCOc1ccc(-n2cc(C(=O)Nc3cccc(Cl)c3)c3cc(OC)c(OC)cc3c2=O)cc1,3.0*[inhibitor],-18,i,2.0*[inhibitor],0,i,97,-4,101
COC(=O)CCC(=O)OC1(C)C(=O)C2=CN(c3ccccc3)C(c3ccc(OC)cc3)=CC2=C(Br)C1=O (centres undefined),-5.0*,5,i,75*[inhibitor],-7,i,89,-4,91
CCS(=O)(=O)c1ccc2oc(SCC(=O)N3CCCCC3)nc2c1,67,-14,i,48*[inhibitor],-12,i,107,3,106
CCOc1cccc(CNCc2ccc(C(=O)O)cc2)c1,58,-17,i,50*[inhibitor],317,i,101,-6,101
CC1Cc2cc(-c3csc(NC(=O)Cc4cccs4)n3)ccc2N1S(C)(=O)=O (centres undefined),.,.,i,.,-4,i,.,.,.
COc1ccc(N=c2oc3ccc(OC)cc3cc2-c2nc3ccccc3[nH]2)cc1,105,5,i,124*,-7,i,101,6,100
Cn1c(=O)c2c(nc(N/N=C/c3ccc(OC(=O)c4ccco4)cc3)n2Cc2ccc(F)cc2)n(C)c1=O,118,9,i,102,7,i,.,.,.
CC(=O)c1c(N2CCN(C)CC2)[nH]c(-c2ccccc2)nc1=S,23*,47*,i,99,-5,i,118,9,104
O=C(NCCc1ccccc1)c1ccc2c(c1)S(=O)(=O)c1cc(Cl)ccc1C2=O,.,.,.,.,9,.,.,.,.
CC(=O)Nc1ccc(C(=O)OCC(=O)N2CCC(Cc3ccccc3)CC2)cc1,.,.,.,.,50,.,.,.,.
OC1CCCN(CC(O)COC(c2ccc(F)cc2)c2ccc(F)cc2)C1 (centres undefined),114,4,i,108,-7,i,.,.,.
COc1cc(Br)cc(/C=N/NC(=O)Cc2ccccc2)c1O,.,.,i,.,35,i,.,.,.
COc1ccc(C2/C(=C(\O)c3ccc4c(c3)OCCO4)C(=O)C(=O)N2CCCN(C)C)cc1 (centres undefined),110,3,i,104,-11,i,.,.,.
O=C(Nn1c(O)c(C=C2N=c3ccccc3=N2)sc1=S)c1ccccc1Cl,58*[inhibitor],-26,i,82,-9,i,66,-27,89
C(=C\c1nc(N2CCCC2)c2ccccc2n1)/c1ccccc1,158*,30,i,107,10,i,153,39,111
COc1ccc(-c2c(-c3ccc(OCC(=O)NN)cc3O)n[nH]c2C(F)(F)F)cc1,107,0,i,130*,-6,i,100,-11,97
COc1ccc(C(=O)N2CCCC(CNC(=O)c3ccccc3Cl)C2)o1 (centres undefined),105,3,i,103,-7,i,.,.,.
CN(Cc1ccc(OCC(O)CN2CCCCC2)cc1)Cc1ccnc2ccccc12 (centres undefined),148*,37,.,106,.,.,127,30,106
Cc1nc(N2CCN(Cc3ccccc3)CC2)c(C#N)c2c1COC(C)(C)C2,97,1,i,79*[inhibitor],112,i,104,-1,100
O=C(c1ccc(F)cc1)N1CCCCC(S(=O)(=O)c2ccccc2)C1=O (centres undefined),89,-3,i,85,-15,i,.,.,.
C=CCC1(CC=C)CCCN1Cc1nc(COc2ccccc2)no1,109,18,i,97,-11,i,.,.,.
CCOc1ccc(S(=O)(=O)N2CCC(C(=O)N3CCc4ccccc4C3)CC2)cc1,100,-4,i,101,-11,i,.,.,.
c1ccc(-c2csc3ncnc(-n4cnc5ccccc54)c23)cc1,104,6,i,100,18,i,.,.,.
SMILES,MEKK2wt PB1 HTS,MEKK2 mut-MEK5,CHT allo act,MEKK3 PB1 HTS,Mot1-301 SUMO,CHT block,MEKK2wt confirm,MEKK2mut-MEK5,MEKK3 confirm
Cc1cn(CCC(=O)Nc2ccc(N3CCOCC3)cc2)c2ccccc12,129,27,i,128*,3,i,102,-6,100
CCOc1ccc(CCNC(=O)COC(=O)c2nccnc2N)cc1OCC,.,.,i,.,-14,i,.,.,.
CCOC(=O)CCCNC(=O)COC(=O)CCC(=O)c1ccc(F)cc1,2.0*[inhibitor],-20,i,2.0*[inhibitor],-10,i,96,0,100
COc1ccc2c(c1)C(=O)/C(=C/C=C/c1ccccc1)CC2,71*[inhibitor],-1,i,90,-4,i,86,-7,99
CC(=O)Nc1ccc(OCC(O)CN2C(C)(C)CC(O)CC2(C)C)cc1 (centres undefined),96,-1,i,74*[inhibitor],0,i,102,-3,100
Cn1c(NCC(O)c2ccccc2)nc2c1c(=O)n(Cc1ccc(Cl)cc1)c(=O)n2C (centres undefined),89,-11,i,78*[inhibitor],-2,i,110,5,110
CCN(CC)CCNC(=O)c1ccc(NC(=O)c2ccc(F)cc2)cc1,98,-5,i,100,10,i,.,.,.
Cc1cc(C)c(Cn2c(=O)n(CCCC(=O)NCc3ccco3)c(=O)c3ccccc32)c(C)c1,98,10,i,103,10,i,.,.,.
Cc1ccc(-c2cc3nc(C)cc(C)n3n2)cc1,89,-7,i,89,34,i,.,.,.
O=C(CN1CCC(C(=O)c2ccc(F)cc2)CC1)Nc1ccc(F)cc1,66,2,i,46*[inhibitor],26,i,99,-4,101
